The structures appear in SMILES notation. Records with an inconclusive call do not appear. A call without a number means that no potency is given here. The source made the active and inactive calls. The call rests on the fitted dose curve; in most records, active means well fitted inhibition curve with a large enough effect; inconclusive means small, poorly fitted or top-dose-only effect; inactive means no such curve, though single readings can be large or run the other way.

The nature of the assay: qHTS assay for measurement of the activity of small molecule inhibitors on Zika virus induced Caspase-3 activity in human iPSC derived neural progenitor cells (hNPCs) (AID 1224857). Further: nearly all actives have a fitted effect of over 65% in size. As to conditions: hNPCs ZIKV-induced caspase-3/7, Caspase-Glo luminescence, 6 h; series mostly up to 45.7 µM. The method, boiled down: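 Cells were plated at 350 per well and grown 16 to 20 hours. Compound pretreatment lasted one hour, after which ZIKV (2 FFU/cell) was added for 6 hours. Percent inhibition was normalized between uninfected and infected controls.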
With `CC(=O)Nc1ccn(C2COC(COC(=O)c3ccccc3)O2)c(=O)n1` (centres undefined), the Potency result was “inactive”. In the case of `CC(=O)/C=C/C=C1/C2CCC(C2)C1(C)C` (centres undefined) it was “inactive”; in that of `C#CC(C)(CC)OC(=O)c1ccccc1C(=O)O` (centres undefined), “inactive”; in that of `COc1ccc(/C(C)=C/C(=O)O)c(OC)c1`, “inactive”. Take `CCC(C(=O)OCCN1CCOC(c2ccccc2)C1C)c1ccccc1` (centres undefined): the Potency result is “inactive”. Under `C=CC[N+]1([C@H]2C[C@H]3[C@@H]4CC[C@H]5C[C@H](OC(C)=O)[C@@H](N6CCCCC6)C[C@]5(C)[C@H]4CC[C@]3(C)[C@H]2OC(=O)CC)CCCCC1` stands “inactive”; under `[O-][n+]1cccc(/C(Cl)=N/OC[C@@H](O)CN2CCCCC2)c1`, “inactive”. In the case of `CC(C)=CCNc1ncnc2c1ncn2[C@@H]1O[C@H](CO)[C@@H](O)[C@H]1O` it was “inactive”; in that of `Cc1ccc(C(C)OC(=O)C2(C)CCC(C(=O)O)C2(C)C)cc1` (centres undefined), “inactive”. In the case of `CCC1(c2cnc[nH]2)Cc2ccccc2C1`, the Potency result was “inactive”. Consider `CCCCCCn1c(=O)c2c(ncn2C)n(C)c1=O`, for which the Potency entry is “inactive”. `CC(=O)N1CCN(c2ccc(O)cc2)CC1`: the Potency result is “inactive”. Turning to `OC1(c2ccccc2)CCNCC1`, the Potency entry was “inactive”. Turning to `CCOC(=O)c1ccc(OCCN2C[C@H](O)[C@@H](O)[C@H](O)[C@H]2CO)cc1`, the Potency result was “inactive”. In the case of `COc1cc(NS(=O)(=O)c2ccc(N)cc2)nc(C)n1` it was “inactive”; in that of `COc1cc(OC)nc(O[C@H](C(=O)O)C(OC)(c2ccccc2)c2ccccc2)n1`, “inactive”; in that of `COc1ccc2cc(C=O)ccc2c1`, “inactive”. Under `COc1ccc2c(c1)CCCC2=O` stands “inactive”; under `COC(=O)CCCCC(CCSS/C(CCO)=C(\C)N(C=O)Cc1cnc(C)nc1N)SC(C)=O` (centres undefined), “inactive”.

The record behind these values is PubChem BioAssay (NCATS).
